Source: PMC5540273 (PLoS ONE, 2017)

Assays:
Settings in all cases: concentration: 1 μM, replicates: in singlicate; n = 1
[1] = tested on: AXL
[2] = tested on: T1, BIKE
T1 construct: gene BMP2K

[3] = tested on: BLK
[4] = tested on: BMPR1A
[5] = tested on: BMPR1B
[6] = tested on: BMPR2
[7] = tested on: BMX
[8] = tested on: BRAF
[9] = tested on: T2, BRK
T2 construct: gene PTK6

[10] = tested on: BRSK1
[11] = tested on: BRSK2
[12] = tested on: BTK
[13] = tested on: BUB1
[14] = tested on: CAMK1B
[15] = tested on: CAMK1D
[16] = tested on: CAMK1G
[17] = tested on: CAMK1
[18] = tested on: CAMK2A
[19] = tested on: CAMK2B
[20] = tested on: CAMK2D
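Note: KINOMEscan kinase panel screen.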

| Structure (SMILES) | %Inh [1] | %Inh [2] | %Inh [3] | %Inh [4] | %Inh [5] | %Inh [6] | %Inh [7] | %Inh [8] | %Inh [9] | %Inh [10] | %Inh [11] | %Inh [12] | %Inh [13] | %Inh [14] | %Inh [15] | %Inh [16] | %Inh [17] | %Inh [18] | %Inh [19] | %Inh [20] |
| --- | --- | --- | --- | --- | --- | --- | --- | --- | --- | --- | --- | --- | --- | --- | --- | --- | --- | --- | --- | --- |
| COc1cccc(C2=C(N(C)c3ccccc3)C(=O)NC2=O)c1 [SB-334865] | 0% | 0% | 0% | 0% | 0% | 0% | 0% | 0% | 15% | 0% | 0% | 0% | 53% | 8% | 12% | 0% | 4% | 0% | 0% | 17% |
| COc1cc2ncn(-c3cc(OCc4ccncc4)c(C(N)=O)s3)c2cc1OC [GSK336313] | 0% | 14% | 0% | 0% | 0% | 0% | 2% | 0% | 0% | 0% | 0% | 0% | 4% | 24% | 25% | 47% | 24% | 0% | 0% | 37% |
| Cc1nn2c(=O)cc(N3CCOCC3)nc2n1Cc1cccc(Cl)c1Cl [GSK2342769] | 4% | 2% | 18% | 0% | 0% | 4% | 12% | 7% | 1% | 0% | 0% | 0% | 12% | 28% | 8% | 8% | 9% | 0% | 0% | 1% |
| COc1cc(Nc2nccc(N3CCC(NC(=O)C(C)c4ccc(Cl)cc4)C3)n2)cc(OC)c1OC (stereo not shown) [GSK1379757] | 13% | 40% | 28% | 0% | 0% | 4% | 1% | 0% | 11% | 0% | 0% | 0% | 48% | 0% | 9% | 0% | 22% | 0% | 0% | 0% |
| Nc1nc(-c2ccccc2F)c(-c2ccnc3ccccc23)s1 [GW560459] | 0% | 17% | 39% | 0% | 13% | 2% | 0% | 7% | 0% | 0% | 4% | 0% | 61% | 0% | 0% | 0% | 6% | 0% | 0% | 0% |
| Cc1ccc(-c2ccc3c(ccc4sc5c(c43)NC[C@@H](C)N=C5N(C)C)n2)cn1 | 0% | 0% | 0% | 0% | 0% | 0% | 0% | 0% | 0% | 0% | 0% | 0% | 0% | 0% | 0% | 0% | 0% | 0% | 0% | 0% |
| Nc1ncnc2c1ncn2-c1cccc2ccccc12 [SKF-97184] | 0% | 0% | 6% | 0% | 0% | 35% | 0% | 0% | 0% | 0% | 22% | 0% | 37% | 27% | 10% | 8% | 20% | 0% | 0% | 0% |
| CCS(=O)c1ccc(-c2coc3ccc(-c4nnc(C)o4)cc23)cc1 (stereo not shown) | 0% | 0% | 3% | 0% | 6% | 15% | 18% | 0% | 0% | 0% | 11% | 18% | 0% | 5% | 23% | 2% | 20% | 0% | 3% | 0% |
| O=C(Nc1n[nH]c2cc(-c3ccccc3F)ccc12)C1CC1 [SB-733371] | 16% | 41% | 0% | 21% | 24% | 0% | 0% | 0% | 0% | 22% | 0% | 0% | 0% | 0% | 0% | 0% | 0% | 2% | 0% | 0% |
| C[C@@H]1CC[C@H](C(=O)NC2CCCCC2)CN1c1cc(-c2ccc3c(N)n[nH]c3c2)nc(N)n1 [GSK2291363] | 4% | 78% | 52% | 0% | 0% | 0% | 21% | 5% | 27% | 0% | 10% | 0% | 48% | 2% | 29% | 22% | 35% | 4% | 16% | 18% |
| COc1ccc(-c2cc3c(C)nc(N)nc3n([C@H]3CC[C@H](O)CC3)c2=O)cn1 | 0% | 0% | 0% | 40% | 0% | 0% | 0% | 0% | 0% | 0% | 0% | 0% | 0% | 0% | 0% | 0% | 0% | 0% | 0% | 0% |
